# Source: PubChem BioAssay (The Scripps Research Institute Molecular Screening Center)
# The list is not random: actives were taken first. Their share in the collection is about 5.7%.
# AHR activator = AHR activators, primary screen, cell-based, luminescence, luciferase reporter, human; AHR-responsive luciferase reporter cells; activation, % at 5 µM; hit rate 2.5% among 320,000; in the data active = activation above about 47%;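 also: 0% = vehicle wells and 100% = reference agonist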
# hcDAF12 agonist = H. contortus DAF-12 nuclear receptor activators, primary screen, cell-based, luminescence, HEK293, lit1-tk-luc reporter. HEK293 hcDAF-12 lit1-tk-luc reporter; 0% DMSO, 100% Δ7-dafachronic acid. activation, % at 6.8 µM. hit rate 1.4% among 370,000. AID 652067, 2013;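 active = activation above the mean of all tested compounds plus 3 SD, cut at about 5.5% in these data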;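 also: 100% = response to 3 µM Δ7-dafachronic acid high control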
# DAX1 inh-1 = DAX1 (NR0B1) inhibitors on StAR promoter, primary screen, cell-based, luminescence, SF-1 (NR5A1), full-length DAX-1; HEK293T StAR-luciferase reporter, SF-1/DAX-1 repression relief; hit rate 1.1% among 370,000; inhibition, % at 6.8 µM;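 active = inhibition above the mean over all tested compounds plus 3 SD, cut at about 3.6% in these data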;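 also: 0% = DAX-1 cells with DMSO and 100% = cells lacking DAX-1 with DMSO; higher inhibition means more luminescence from relief of DAX-1 repression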
# hgDAF12 agonist = H. glycines DAF-12 receptor agonists, primary screen, cell-based, luminescence, HEK293, GAL4 fusion, UAS-luciferase; AID 687014, 2013; Nuclear hormone receptor DAF-12 (Heterodera glycines), GAL4 fusion; HEK293 GAL4-hgDAF12 UAS-luciferase reporter, agonist luminescence; normalized to butyrate control; hit rate 1.8% among 370,000; activation, % at 6.8 µM;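 active = activation above a cutoff set at the mean of all screened compounds plus 3 SD, cut at about 10% in these data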;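 also: 0% = DMSO wells and 100% = sodium butyrate wells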
# ssDAF-12 act = S. stercoralis DAF-12 nuclear receptor activators, primary screen, cell-based, luminescence, HEK293, GRIP1 co-expression, lit1-tk-luc; HEK293 ssDAF-12/GRIP1 lit1-tk-luc reporter; % of 3 µM dafachronic acid response; activation, % at 6.8 µM; hit rate 1% among 370,000; Nuclear hormone receptor DAF-12 (Strongyloides stercoralis);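 active = activation above the mean over all tested compounds plus 3 SD, cut at about 0.9% in these data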;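 also: 0% = DMSO-only wells and 100% = 3 µM delta7-dafachronic acid wells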
# DAX1 inh-2 = DAX1 (NR0B1) inhibitors, primary screen, cell-based, HEK293, Gal4-DAX1, luciferase luminescence | hit rate 0.99% among 340,000 | Nuclear receptor subfamily 0 group B member 1 (Homo sapiens), P51843 | inhibition, % at 6.75 µM | AID 504766, 2011 | HEK293 Gal4-DAX1 luciferase reporter;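 active = inhibition above the mean over all tested compounds plus 3 SD, cut at about 4.2% in these data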;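 also: 0% = DAX1-transfected cells with DMSO and 100% = empty-vector control cells with DMSO; inhibition shows as a rise in luminescence from relieved DAX1 repression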
# Target sequence (P51843 207-470 limits assumed): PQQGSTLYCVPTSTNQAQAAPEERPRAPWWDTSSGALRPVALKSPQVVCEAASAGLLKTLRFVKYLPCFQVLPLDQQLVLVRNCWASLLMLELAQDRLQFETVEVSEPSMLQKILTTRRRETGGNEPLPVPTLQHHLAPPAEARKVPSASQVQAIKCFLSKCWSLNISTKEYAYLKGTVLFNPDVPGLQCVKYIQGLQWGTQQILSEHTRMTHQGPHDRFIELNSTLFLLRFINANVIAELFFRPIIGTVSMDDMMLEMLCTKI
# LXR ag = LXR agonists, Gal4 luciferase reporter, confirmation, counter-screen for hcDAF-12 agonist project, cell-based, luminescence, HEK293, H. contortus campaign | shares compounds with hcDAF12 agonist | HEK293 Gal4-LXR tk-luc reporter, 24 h; normalized: DMSO 0%, positive control 100% | activation, % at 6.8 µM | 3,400 tested, under 10 active | AID 743027, 2013;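 active = mean percent activation of the reporter above a cutoff set as the average over tested compounds plus their standard deviation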
# hcDAF12 conf = H. contortus DAF-12 receptor agonists, confirmation, cell-based, luminescence, HEK293, lit1-tk-luc, triplicate. AID 743032, 2013. shares compounds with hcDAF12 agonist. hit rate 61% among 3,400. activation, % at 6.8 µM. HEK293 hcDAF-12 lit1-tk-luc reporter; % of Δ7-dafachronic acid response;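 active = mean activation across triplicate tests above the threshold derived from the earlier primary screen, cut at about 5.5% in these data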;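 also: 0% = DMSO only wells and 100% = 3 µM Δ7-dafachronic acid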
# The depositor's hits bear a star; . = no result shown.
SMILES,AHR activator,hcDAF12 agonist,DAX1 inh-1,hgDAF12 agonist,ssDAF-12 act,DAX1 inh-2,LXR ag,hcDAF12 conf
Cc1cccc(C)c1NC(=O)C(C1CC1)n1c(=O)c(-c2ccco2)nc2ccccc21 (configuration not stated),.,0,0,1,0,.,.,.
O=C(NCc1ccccc1)C(c1cc2ccccc2o1)n1c(=O)c(-c2ccco2)nc2ccccc21 (configuration not stated),.,9.6*,3.9*,11*,2.5*,.,1,11*
Cc1ccc(NC2=Nc3ccccc3CS2)cc1,10,15*,3,19*,1.6*,-1,2,14*
Cc1nc(-c2ccc(NC(=O)C3CC3)cc2)cs1,-1,3,2,9,0,0,.,.
CCN(CC)S(=O)(=O)c1ccc(-c2nnc3sc4cccc(C)c4n23)cc1,15,7.1*,0,5,1,-2,0,4
O=C1Cc2ccccc2C(=O)N1CCc1ccccc1,73*,6.9*,0,6,0,4.7*,0,4
COC(=O)C1=CN(c2ccc(OC)cc2OC)C(N)=C(C#N)C1c1ccc(OC)cc1 (configuration not stated),.,-1,0,-4,-2,.,.,.
c1ccc(-c2cnnc(-c3ccccn3)n2)cc1,-4,7.1*,2,5,-1,2,0,2
O=C(OCc1cc(=O)n2ccsc2n1)c1ccc(O)cc1O,0,1,1,9,-1,1,.,.
Nc1n[nH]c(N)c1N=Nc1cccc(F)c1,12,0,1,4,0,1,.,.
Cc1ccc(NC(=O)Cc2c(Cl)cccc2Cl)cc1S(=O)(=O)N(C)C,-1,11*,-1,-2,-1,-1,0,2
O=C(CCN1C(=O)C2C3CCC(C3)C2C1=O)Nc1ccccc1Cl (configuration not stated),4,-2,0,-1,-2,0,.,.
Nc1ccccc1-c1nc2ccccc2s1,57*,11*,3,26*,1.9*,2,1,10*
Cc1ccc(NC(=O)CSCc2cc(=O)n3nc(C4CC4)sc3n2)cc1,2,-2,1,-2,-1,0,.,.
COc1ccc(NC(=O)CN2CCN(CC(=O)Nc3ccccc3Cl)CC2)cc1,5,1,-2,2,-1,0,.,.
CCC(C)C(=O)OCC1(c2ccc(C)cc2OC(=O)C(C)C)CO1 (configuration not stated),2,-2,1,2,-1,1,.,.
Cn1ccnc1SCC(=O)c1c[nH]c2ccccc12,70*,9.3*,3,10,3.8*,2,1,7.4*
O=C(Nc1ccc2c(c1)OCO2)c1cccs1,88*,6.6*,3,12*,0,1,1,6.1*
COc1ccc2c(c1)CCc1c-2n[nH]c1C(=O)O,6,0,0,3,-1,0,.,.
C=C1CSc2nc(=O)c3c4c(sc3n21)CCCC4,3,7.0*,0,2,-1,-1,0,1
COc1ccc(OC)c(Nc2nc(-c3cccs3)cs2)c1,48*,7.4*,0,4,0.9*,-1,0,5
COc1ccc(-n2c(SCC(=O)Nc3ccc(NC(C)=O)cc3)nc3c([nH]c4ccccc43)c2=O)cc1OC,41,9.6*,-1,0,1.0*,0,0,6.7*
COc1ccc(CCNC(=O)CCNC(=O)c2ccco2)cc1,1,6.8*,0,2,-1,0,0,0
CC(=O)c1cccc(N=Nc2c(C)[nH]c3ccccc23)c1,64*,6.7*,0,-1,1.4*,0,0,5
Cc1c(C(=O)NC2CCN(Cc3ccccc3)C2)oc2ccc(Br)cc12 (configuration not stated),1,0,0,1,-1,1,.,.
SMILES,AHR activator,hcDAF12 agonist,DAX1 inh-1,hgDAF12 agonist,ssDAF-12 act,DAX1 inh-2,LXR ag,hcDAF12 conf
Oc1cccc(NC(=S)N=Nc2c(O)[nH]c3ccc(Br)cc23)c1,24,1,0,1,-1,0,.,.
CCOC(=O)c1c(NC(=O)CSc2nc3c(c(=O)n(C)c(=O)n3C)n2C(C)C)sc(C)c1C,0,-1,0,-1,-1,0,.,.
O=C(CCC(=O)c1cccs1)Nc1nnc(C2CC2)s1,15,2,1,-2,-1,-1,.,.
S=C1NC2(CCCC2)Nc2ccccc21,37,6.7*,0,3,0,2,0,5
COc1cccc(-c2nc(-c3ccccc3)no2)c1,38,9.4*,3.8*,19*,2.0*,4,2,15*
COc1cc(NC(=O)c2ccccc2)c(OC)cc1NC(=O)CN1CCOCC1,29,-3,-1,1,-2,1,.,.
CCOC(=O)c1sc(NC(=O)c2cccs2)nc1C,.,11*,1,6,1.9*,2,1,6.3*
CCN1CCN(c2ccc(S(=O)(=O)N3CCCCC3)cc2NC(=O)/C=C/c2ccc(OC)c(OC)c2)CC1,-1,0,2,-1,-1,1,.,.
CCCc1cc2c(=O)c(-c3nc4ccccc4s3)c(COCC(=O)O)oc2cc1O,.,6.8*,1,9,0.9*,1,0,7.7*
C[C@@H](C(=O)Nc1cc(C(F)(F)F)ccc1N1CCOCC1)N1C(=O)C2CC=CCC2C1=O (some centres not stated),.,0,1,1,-1,0,.,.
